# Laboratory results from PubChem BioAssay.
# Activity calls are given as the source filed them.
# Experiments:
# [1] = molecular target: Albumin (Bos taurus) (UniProt P02769); experiment: compounds binding labelled BSA control protein – biochemical, small-molecule microarray, Alexa647 label, 635/667 nm fluorescence, artefact control for SMM control protein annotation, profiling panel (AID 1118); conditions: BSA-A647 binding, fluorescence 635 nm, higher = more signal;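 further: score merges 667 nm emission intensity and signal-to-noise per printed compound spot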
# [2] = probe aXIP binding to arrayed compounds – biochemical, NeuroSMM set, 635/667 nm fluorescence, primary screen (AID 1119); conditions: small-molecule microarray, higher = more signal, called active from +8 up or from −8 down;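 further: probe is the protein aXip251-270 applied at 1 µg/mL to compound-printed slides; binding of probe to printed compounds measured as 667 nm fluorescence plus signal to noise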
# [3] = probe aNOTCH3 binding on compound microarray – biochemical, small-molecule microarray, 635/667 nm fluorescence, primary screen (AID 1120); conditions: higher = more signal;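 further: probe is a biotin-tagged antibody raised against NOTCH3 rather than NOTCH3 protein; score merges spot fluorescence near 667 nm with spot signal to noise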
# [4] = probe aNOTCH2 binding on compound microarray – biochemical, small-molecule microarray, 635/667 nm fluorescence, primary screen (AID 1121); conditions: higher = more signal;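 further: score merges feature fluorescence read at 667 nm with its signal to noise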
# [5] = molecular target: Carbonic anhydrase 2 (Homo sapiens) (UniProt P00918); experiment: compounds binding carbonic anhydrase 2 – biochemical, small-molecule microarray, Alexa647-labelled CAII, profiling panel (AID 1122); conditions: CAII-A647 binding fluorescence, higher = more signal
# [6] = COS7 lysate on small-molecule microarray, probe aHis, 635 nm (AID 1123); conditions: COS7 cell lysate, fluorescence, higher = more signal;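 further: z-score combines 667nm fluorescence intensity with signal-to-noise per printed compound spot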
# [7] = probe aLAP1 signal on lysate-treated microarray – cell lysate, small-molecule microarray, COS7 lysate, primary screen (AID 1124); conditions: probe aLAP1, fluorescence, higher = more signal;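 further: lysate comes from COS7 cells expressing LAP1 and is applied at 0.3 µg/mL; score merges spot fluorescence near 667 nm with signal-to-noise over triplicate slides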
# [8] = tested on: Sam68 (KHDRBS1); experiment: compounds binding KHDRBS1 protein – biochemical, small-molecule microarray, 635 nm fluorescence, primary screen (AID 1125); conditions: higher = more signal;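 further: score merges 667 nm channel intensity with signal to noise over triplicate slides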
# [9] = tested on: Chordin-like protein 2 (CHRDL2); experiment: compounds binding chordin-like 2 – biochemical, small-molecule microarray, 635 nm fluorescence, primary screen (AID 1126); conditions: fluorescence 635 nm, higher = more signal;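 further: printed compound slides probed with Chrdl2 protein at 4 µg/mL for 1 h at 4 C; score merges 667 nm emission intensity with signal to noise over three replicate slides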
# [10] = molecular target: Concanavalin-A (Canavalia ensiformis) (UniProt P02866); experiment: compounds binding concanavalin A lectin – biochemical, small-molecule microarray, Alexa647 label, 635 nm, artefact control for SMM control protein annotation, primary screen (AID 1127); conditions: ConA-A647 binding fluorescence, higher = more signal;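 further: z combines 667 nm emission intensity with signal-to-noise across three replicate slides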
# Concanavalin-A (Canavalia ensiformis), sequence (P02866 whole entry, looked up): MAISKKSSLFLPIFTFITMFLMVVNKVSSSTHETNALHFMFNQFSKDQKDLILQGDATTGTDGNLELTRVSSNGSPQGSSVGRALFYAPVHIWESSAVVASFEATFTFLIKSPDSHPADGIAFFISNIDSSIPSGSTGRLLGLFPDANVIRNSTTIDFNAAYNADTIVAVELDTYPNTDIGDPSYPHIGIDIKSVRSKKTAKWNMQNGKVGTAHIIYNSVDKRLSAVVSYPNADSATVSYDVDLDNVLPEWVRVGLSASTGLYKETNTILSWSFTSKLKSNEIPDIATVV
# Albumin (Bos taurus), sequence (P02769 whole entry, looked up): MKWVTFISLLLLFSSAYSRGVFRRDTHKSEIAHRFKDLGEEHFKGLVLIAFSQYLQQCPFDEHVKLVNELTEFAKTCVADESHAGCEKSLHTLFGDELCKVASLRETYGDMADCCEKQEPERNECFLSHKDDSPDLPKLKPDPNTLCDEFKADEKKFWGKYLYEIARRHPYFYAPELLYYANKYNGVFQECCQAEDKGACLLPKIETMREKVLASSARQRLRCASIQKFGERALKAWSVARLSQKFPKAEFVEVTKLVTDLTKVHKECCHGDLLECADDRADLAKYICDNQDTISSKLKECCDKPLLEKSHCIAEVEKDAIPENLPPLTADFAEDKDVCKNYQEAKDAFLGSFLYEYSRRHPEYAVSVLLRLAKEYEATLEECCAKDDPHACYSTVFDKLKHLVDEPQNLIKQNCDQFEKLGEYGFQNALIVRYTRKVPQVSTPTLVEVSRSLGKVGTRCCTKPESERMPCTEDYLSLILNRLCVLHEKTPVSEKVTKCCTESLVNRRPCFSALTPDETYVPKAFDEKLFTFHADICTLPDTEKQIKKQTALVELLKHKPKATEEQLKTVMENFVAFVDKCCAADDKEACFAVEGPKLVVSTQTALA
Structure (SMILES),composite z-score [1],composite Z-score [2],composite z-score [3],composite z-score [4],composite z-score [5],composite z-score [6],composite z-score [7],composite z-score [8],composite z-score [9],composite z-score [10]
O=C(NCc1ccccc1)[C@]1(CCS(=O)(=O)c2ccccc2)N=C(c2ccc(OCCCO)cc2)O[C@@H]1c1ccccc1,0.714,0.235 (inactive),0.296,-0.048,0.555,0.751,0.379,1.31,0.205,1.08
COCCOC(=O)N1C(=O)[C@@]2(c3cc(C#CC4(O)CCCCCC4)ccc31)[C@H](C(=O)N1CCCCCCC1)[C@H]1C(=O)O[C@H](c3ccccc3)[C@H](c3ccccc3)N1[C@@H]2c1ccccc1OCCO,0.155,0.176 (inactive),0.922,0.191,0.452,2.83,0.542,1.33,1.09,0.827
C=C(CCCC)C(=O)CC[C@H](OC(=O)c1cccnc1)c1cccc(OCCO)c1,-0.39,0.087 (inactive),-0.0242,-0.14,0.771,-0.112,0.0948,0.269,0.225,-0.106
O=C1OCC=C[C@H]2OC34C=CCN(c5ccc6ccccc6c5)C(=O)[C@H]3N(CCCO)C(=O)[C@@H]4[C@@H]12 (stereo not given in full),0.314,0.102 (inactive),-0.256,-0.07,0.709,-0.559,1.26,-1.39,-0.824,-0.223
CC1=C2[C@@H](CCc3ccccc3)OB(O)C[C@@H]2n2c(=O)n(-c3ccccc3)c(=O)n2C1,0.201,0.131 (inactive),0.199,-0.11,0.478,0.224,0.0327,0.617,0.469,1
CC1CC/C=C\[C@H]2OC34C=CCN(Cc5ccccc5)C(=O)[C@H]3N(CCCCCO)C(=O)[C@@H]4C2C(=O)O1 (stereo not given in full),0.363,0.815 (inactive),-0.213,-0.19,0.871,-0.351,1.4,-0.883,-0.0737,-0.811
O=c1cccc(CCc2ccccc2)o1,-0.284,0.338 (inactive),-0.301,-0.0986,0.731,0.89,-0.397,0.854,0.146,0.283
O=C1O[C@H](c2ccccc2)[C@H](c2ccccc2)N2[C@H]1[C@@H](C(=O)N1CCN(c3ncccn3)CC1)[C@]1(C(=O)Nc3ccccc31)[C@H]2c1ccc(OCCO)cc1,0.204,-0.317 (inactive),0.183,-0.0986,0.301,1.75,0.151,1.3,0.602,0.536
C=CCC(OC(C)=O)[C@@H]1[C@@H](N(Cc2cc3ccccc3o2)C(=O)c2ccc(C)cc2)c2cc(OCCCO)ccc2N1C(=O)c1ccc2ccccc2c1 (stereo not given in full),0.767,0.698 (inactive),0.0259,-0.101,0.0486,0.605,-0.069,-0.0437,0.157,-0.309
[N-]=[N+]=NCc1ccccc1[C@@H]1OC(c2ccc(OCCCO)cc2)=N[C@]1(Cc1ccccc1N=[N+]=[N-])C(=O)NCc1ccccc1,0.753,-0.0079 (inactive),0.111,0.0427,0.42,1.25,0.272,1.26,0.16,0.815
O=C1C[C@@](C(=O)NC2CC2)(c2ccc([N+](=O)[O-])cc2)[C@@H](c2ccc(CO)cc2)N1CC12CC3CC(CC(C3)C1)C2,0.374,-0.172 (inactive),-0.0236,-0.0091,0.22,0.681,-0.107,0.684,-0.203,1
Cc1c(NC(=O)CC#N)c(=O)n(-c2ccccc2)n1C,0.407,0.676 (inactive),0.0876,-0.193,-0.064,0.0776,0.037,0.529,0.563,0.0636
CC(C)c1ccc(NN2C(C(O)c3cccc(O)c3)C=CC3C(=O)N(c4ccccc4)C(=O)C32)cc1 (stereo not given),1,1 (inactive),0.374,0.0572,0.798,2.53,0.279,1.35,-0.678,1.14
O=C1OCC=C[C@H]2OC34C=CCN(c5ccc(Cl)cc5)C(=O)[C@H]3N(CCCCCCO)C(=O)[C@@H]4[C@@H]12 (stereo not given in full),-0.95,0.276 (inactive),-0.226,-0.148,0.978,0.568,0.688,-1.02,-1.03,-1.59
O=C1C2C=CC(C(O)c3cccs3)N(Nc3ccccc3F)C2C(=O)N1c1ccccc1 (stereo not given),0.512,-0.413 (inactive),-0.0728,-0.181,0.419,1.55,0.118,0.794,-0.399,0.653
